From paper PMC5540273 (PLoS ONE, 2017)

Experiments:
Settings in all cases: concentration: 1 μM, replicates: in singlicate; n = 1
EPHA1 = test system: EPHA1
EPHA2 = test system: EPHA2
EPHA3 = test system: EPHA3
EPHA4 = test system: EPHA4
EPHA5 = test system: EPHA5
EPHA6 = test system: EPHA6
EPHA7 = test system: EPHA7
EPHA8 = test system: EPHA8
EPHB1 = test system: EPHB1
EPHB2 = test system: EPHB2
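Further: KINOMEscan kinase panel screen.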

SMILES	%Inh (EPHA1) [%]	%Inh (EPHA2) [%]	%Inh (EPHA3) [%]	%Inh (EPHA4) [%]	%Inh (EPHA5) [%]	%Inh (EPHA6) [%]	%Inh (EPHA7) [%]	%Inh (EPHA8) [%]	%Inh (EPHB1) [%]	%Inh (EPHB2) [%]
CCS(=O)(=O)c1ccc(OC)c(Nc2ncc(-c3ccc(F)cc3)o2)c1.Cl [GW591947]	0	0	0	0	0	0	0	1	11	64
Nc1nc(-c2ccccc2F)c(-c2ccnc3ccccc23)s1 [GW560459]	0	0	0	0	0	0	0	0	34	0
COc1cc2ncn(-c3cc(OCc4ccncc4)c(C(N)=O)s3)c2cc1OC [GSK336313]	21	0	12	0	0	0	4	0	7	0
Cc1nnc(-c2ccc3ncn(-c4ccc(S(C)=O)cc4)c3c2)o1 (centres unmarked)	0	0	5	46	17	50	1	0	1	15
CCn1c(-c2ccoc2)nc2cnccc21 [SB-733887]	9	0	0	9	0	7	12	24	19	0
